# An excerpt weighted towards active compounds, which were near 3.5% of everything screened.
# Mac1 fbg enh: enhancers of human CD11b/CD18 binding to fibrinogen; P05107+P11215; K562 CD11b/CD18 adhesion to fibrinogen, ATPlite luminescence; activation, % at 10 µM; 93,000 compounds, 0.07% hits;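 active = 10 µM primary screen giving 50% or more activity, confirmed by 40% or more on retest at that dose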
# Target sequence (P05107 whole entry, looked up, other chains not shown): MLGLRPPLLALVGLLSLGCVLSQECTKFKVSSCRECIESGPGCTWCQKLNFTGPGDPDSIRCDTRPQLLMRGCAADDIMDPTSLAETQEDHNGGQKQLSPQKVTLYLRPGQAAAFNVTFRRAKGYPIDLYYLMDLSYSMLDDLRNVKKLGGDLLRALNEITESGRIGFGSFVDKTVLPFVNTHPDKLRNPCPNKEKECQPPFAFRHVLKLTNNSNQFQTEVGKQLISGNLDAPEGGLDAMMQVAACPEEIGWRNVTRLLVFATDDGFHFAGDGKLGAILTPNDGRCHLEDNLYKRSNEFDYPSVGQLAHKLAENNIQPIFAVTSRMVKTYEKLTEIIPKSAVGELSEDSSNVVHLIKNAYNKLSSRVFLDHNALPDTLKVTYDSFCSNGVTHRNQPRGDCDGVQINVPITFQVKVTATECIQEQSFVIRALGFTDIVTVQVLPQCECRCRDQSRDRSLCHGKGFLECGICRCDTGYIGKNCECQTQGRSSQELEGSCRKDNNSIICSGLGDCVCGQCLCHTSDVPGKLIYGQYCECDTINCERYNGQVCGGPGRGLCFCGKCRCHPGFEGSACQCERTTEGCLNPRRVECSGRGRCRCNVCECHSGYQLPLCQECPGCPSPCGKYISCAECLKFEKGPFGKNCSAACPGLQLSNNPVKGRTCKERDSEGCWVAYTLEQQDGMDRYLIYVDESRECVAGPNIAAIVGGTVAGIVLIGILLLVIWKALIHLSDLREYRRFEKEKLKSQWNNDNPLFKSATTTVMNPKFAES
# ERa coact inh: ER-alpha (human) coactivator binding inhibition; TR-FRET ER-alpha LBD / SRC-1 peptide, estradiol-bound; 86,000 compounds, 1.7% hits; inhibition, % at 25.6 µM; AID 629; P03372; in the data active = inhibition above about 50%;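 also: 0% = receptor plus peptide control and 100% = peptide only without receptor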
# Mac1 fbg inh: blocks human CD11b/CD18 adhesion to fibrinogen; P05107+P11215; K562 CD11b/CD18 adhesion to fibrinogen, ATPlite luminescence; Mn2+ added to activate the integrin; inhibition, % at 10 µM; 93,000 compounds, 0.54% hits; AID 1497;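 active = primary inhibition of 50% or more at 10 µM, then 40% or more on retest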
# ERa coact pot: ER-alpha (human) coactivator binding potentiation. 86,000 compounds, 1.3% hits. coactivator binding (% of control), % at 25.6 µM. P03372. TR-FRET ERalpha-LBD/SRC-Cy5 coactivator binding, 2 h; 100 = basal binding, no effect; in the data active = activity above about 200%;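 also: binding measured in presence of low estradiol as agonist stimulus; 0% = peptide alone without receptor and 100% = receptor with peptide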
# ERb coact inh: blocks coactivator binding to human estrogen receptor beta; Q92731; TR-FRET ER-beta LBD / SRC1-Cy5 peptide binding; receptor agonist-loaded with 1 µM estradiol; inhibition, % at 25.6 µM; 86,000 compounds, 1.3% hits; AID 633;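 active = compounds whose percent inhibition of the receptor-coactivator binding signal exceeds about 50% in the single-dose screen, limit read from the data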;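 also: 0% = receptor plus peptide wells without compound and 100% = peptide-only wells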
# FAK inh: FAK (human) kinase inhibition; 97,000 compounds, 0.84% hits; Q05397; biochemical FAK kinase activity assay; inhibition, %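 (tested at 7 µM)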; in the data active = inhibition above about 19%;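 also: 0% = DMSO and 100% = reference compound high control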
# * hit, by the source's call; / = no result given; [ ] = another dose, or the depositor's remark.
SMILES,Mac1 fbg enh,ERa coact inh,Mac1 fbg inh,ERa coact pot,ERb coact inh,FAK inh
CS(=O)(=O)N1CCN(c2ccccc2NC(=O)Cc2ccc(Cl)cc2)CC1,8,-5,-5,948*[fluorescence artefact?],1,-1
O=C1c2ccccc2C(=O)N1Cc1nn2c(-c3ccc(Cl)cc3)nnc2s1,0,46,-15,383*[fluorescence artefact?],26,/
COc1ccccc1N1CCN(Cc2cc(Br)c(O)c3ncccc23)CC1,-3,50*[fluorescence artefact?],-8,86,29,0
CN(CC(=O)NCCc1ccccc1)S(=O)(=O)c1ccc(Br)cc1,7,/,-15,/,/,1
CCCn1c(=O)c2ccccc2n2c(SCC(=O)Nc3cc(C)on3)nnc12,-1,7,10,93,100*[fluorescence artefact?],/
C/C(=N\NC(=O)c1ccc(Br)cc1)C1C(=O)c2ccccc2C1=O,-7,/,97*,/,/,1
Cc1cc(C)nc(NC(=O)CSc2nn(C)c(=S)s2)n1,1,65*,-17,47,33,15
FC(F)(F)c1cnc(Nc2ccc(N3CCOCC3)cc2)c(Cl)c1,1,63*[fluorescence artefact?],-6,61,86*[fluorescence artefact?],8
CCOC(=O)c1c2c(c(=S)n(-c3ccccc3)c1N)CCC2,-2,8,4,87,7,9
Clc1ccccc1-c1nn2c(-c3ccncc3)nnc2s1,-3,4,-3,100,13,2
COc1ccccc1C(=O)Nc1nnc(-c2ccco2)s1,-1,12,-13,242*,14,0
COc1nccnc1NS(=O)(=O)c1ccc(NS(=O)(=O)c2ccc(NC(C)=O)cc2)cc1,-2,3,68*,83,-2,0
N#CC(Nc1ccccc1)c1ccccc1OCc1ccccc1 (stereo not given),-4,/,8,/,/,4
CCOC(=O)c1sc(C)c2c1NC(c1ccc(N(C)C)cc1)NC2=O (stereo not given),-4,11,-1,216*[fluorescence artefact?],12,3
Cc1ccc(SCc2ccc(C(=O)Nc3cccc([N+](=O)[O-])c3)cc2)cc1,/,/,/,/,/,1
N#CC1=C(N)NC(SCC(=O)Nc2ccc(Br)cc2)=C(C#N)C12CCCCC2,-9,/,83*,/,/,2
COc1ccc(NC(=O)c2ccco2)cc1N,-4,55*,42,50,61*,-1
Cc1ccc(CNc2nc3ccccc3n3nnnc23)cc1,79,51*,-5,209*[fluorescence artefact?],38,/
Cc1ccc2sc(NC(=O)CSc3nc(C)cc(C)c3C#N)nc2c1,/,/,/,/,/,-1
O=C(Nc1ccc(N2CCCC2)cc1)C(Cl)c1ccccc1 (stereo not given),3,59*,-18,47,50*,2
COc1cccc(-c2nc(CSCC(=O)NCC3CCCO3)c(C)o2)c1 (stereo not given),-4,-25,-8,106,-35,12
CCCNCC1COc2ccccc2O1 (stereo not given),-2,84*[fluorescence artefact?],19,49,80*,0
CCCCN(C(=O)NC(=O)Nc1cc(C)ccc1C)S(C)(=O)=O,-5,0,-14,104,91*[fluorescence artefact?],12
c1ccc(-c2nnc(-c3ccccn3)nn2)nc1,/,-14,/,95,-19,/
CCC(=O)Oc1ccc(/C(CC)=C(\CC)c2ccc(OC(=O)CC)cc2)cc1,/,-3,/,376*,-1,/
SMILES,Mac1 fbg enh,ERa coact inh,Mac1 fbg inh,ERa coact pot,ERb coact inh,FAK inh
CC(C)(C)c1csc(N(CCC#N)CCC#N)n1,0,4,-17,112,-5,-1
CCOC(=O)N1CCC(NC(=O)c2cnn3c(C(F)(F)F)cc(-c4cccc(OC)c4)nc23)CC1,6,72*[fluorescence artefact?],8,183,51*[fluorescence artefact?],/
COc1ccc(/C=N/Nc2nncc3ccccc23)cc1,-10,/,95*,/,/,/
O=C(CSc1nnc(SCC(=O)c2ccco2)s1)c1ccco1,/,60*,/,67,53*,4
COc1ccc(N=CC2=C(Nc3ccc(OC)cc3)c3c(C)nn(-c4ccccn4)c3CC2)cc1,/,25,/,97,28,20*
O=[N+]([O-])c1ccc(/C=N/Nc2nc(N3CCCCCC3)nc(N3CCCCCC3)n2)o1,/,14,/,80,96*[fluorescence artefact?],4
CC(Cc1ccc(O)c(O)c1)C(C)Cc1ccc(O)c(O)c1 (stereo not given),/,66*,/,40,83*[fluorescence artefact?],/
O=C(NC1CCCCC1)N1CCN(C(=O)c2ccco2)CC1,2,2,-1,90,-5,0
COc1ccc(Oc2nc(SC)nc3ccsc23)cc1,/,/,/,/,/,4
Cc1ccc(S(=O)(=O)N2CCN(c3ccc(S(=O)(=O)N4CCOCC4)cn3)CC2)cc1,30,-15,-8,346*[fluorescence artefact?],31,-2
Cc1nc2ncnn2c(N2CCCC(C(=O)Nc3ccc4c(c3)CCC4)C2)c1C (stereo not given),-4,-1,52,103,-5,/
OC(CSc1ccccc1Cl)CN1CCN(c2ccc(F)cc2)CC1 (stereo not given),0,/,-4,/,/,-1
COC(=O)c1ccc(Cn2nc(C)cc2C)cc1,0,-7,-5,91,-4,-3
O=c1oc2ccccc2c(Nc2ccc(O)cc2)c1[N+](=O)[O-],/,9,/,90,9,6
CCOC(=O)CSc1nc2cc(C)ccc2cc1C#N,/,4,/,111,3,4
Cc1oc(-c2ccc(Cl)cc2)nc1CN1CCCC(C(=O)N2CCc3ccccc32)C1 (stereo not given),/,-1,/,152,6,/
CCOC(=O)C1=C(C)NC(=O)NC1c1ccc(OC(=O)c2ccco2)cc1 (stereo not given),/,-4,/,108,-3,2
Cc1cc(=O)[nH]c2ccccc12,/,-9,/,105,-14,5
COc1ccc(-c2nc(NC(=O)C3CCN(c4nc5ccccc5o4)CC3)sc2C)cc1,-4,4,35,115,5,-3
O=C(Nc1nc(-c2cc(Cl)sc2Cl)cs1)c1ccccc1,-7,/,67,/,/,0
Cc1ccc(C2C(C(=O)O)c3ccccc3C(=O)N2C)o1 (stereo not given),0,2,4,111,1,-1
Cc1c(C(=O)OCC(=O)c2ccc3c(c2)OCCO3)oc2ccccc12,-3,2,18,178,1,1
Cc1ccccc1NC(=O)CSc1nc2c(c(-c3ccco3)c1C#N)CCCC2,-1,24,-4,290*[fluorescence artefact?],16,-3
COc1ccc(CN(C(=S)Nc2ccccc2)C2CC(=O)N(c3ccccc3)C2=O)cc1 (stereo not given),30,/,2,/,/,/
CCc1ccc(NC(=O)C(C)OC(=O)c2ccc(N3CCCC3)c([N+](=O)[O-])c2)cc1 (stereo not given),8,/,11,/,/,/
Cc1cc(C)nc(NC(=O)/C=C/c2ccccc2Cl)n1,1,/,-9,/,/,-2
O=C1NC(CCc2ccccc2)C(=O)N1Cc1ccccc1Cl (stereo not given),0,/,4,/,/,/
Cc1nc2c(C(=O)N3CCCC3)cnn2c(C)c1Cc1c(F)cccc1Cl,0,-1,-4,96,2,-2
